Reference: PubChem BioAssay AID1159580 (chemical genetic matrix, 2015)
“And” between values parts separate entries of the source, which are not always exact repeats. Identical values can stand only once. Screen size: about 5,500 compounds; about 2,000 (36%) were called active. Roughly 18% stayed inconclusive and do not appear here. Cut-off read from the data, not from the text of the source: active = normalized growth mostly below about 0.91 (no sharp cut-off); inconclusive = no clear call, values can overlap the other calls; inactive = mostly above about 0.92. The list shows a part of the results.

Experiment: chemical genetic growth profiling, strain panel (AID 1159580);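 note: tested at 20 µM; growth read once vehicle control cultures reached saturation at 30 °C; 1 = growth at the plate median or of vehicle wells; lower values mean less growth of the strain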
Settings: S. cerevisiae deletion strains, growth OD
[1] = locus YAL040C, strain CLN3, stronger effect = lower value
[2] = locus YCL061C, strain MRC1 (second series), stronger effect = lower value
[3] = locus YDR363W, strain ESC2, stronger effect = lower value
[4] = locus YER002W, strain NOP16, stronger effect = lower value
[5] = locus YNL153C, strain GIM3, stronger effect = lower value
[6] = locus YNL175C, strain NOP13, stronger effect = lower value
[7] = locus YNL197C, strain WHI3, stronger effect = lower value
[8] = locus YNL224C, strain SQS1, stronger effect = lower value
[9] = locus YOR083W, strain WHI5 (second series), stronger effect = lower value

Measured: normalized growth

Nc1ncnc2c1ncn2[C@@H]1O[C@H](CO)[C@H](O)C1O (some centres not stated)
inactive: [1] 0.999 | [2] 0.998 | [3] 1.01 | [4] 1.01 | [5] 1.04 | [6] 1.02 | [7] 1.02 | [8] 1.02 | [9] 1.07

Nc1ncnc2c1ncn2C1C[C@H](O)[C@@H](CO)O1 (some centres not stated)
0.995 (inactive) and 0.849 (active): locus YHR030C, strain SLT2, stronger effect = lower value
inactive: locus YAL013W, strain DEP1, stronger effect = lower value 0.998 | locus YAL021C, strain ccr4, stronger effect = lower value 1.03 | locus YAL026C, strain drs2, stronger effect = lower value 1.02 | locus YAL030W, strain snc1, stronger effect = lower value 1.01 | locus YBL061C, strain skt5, stronger effect = lower value 1.01 | locus YBR009C, strain hhf1, stronger effect = lower value 1.02 | locus YBR021W, strain FUR4, stronger effect = lower value 1.02 | locus YBR023C, strain chs3, stronger effect = lower value 1 | locus YBR171W, strain sec66, stronger effect = lower value 1.03 | locus YBR229C, strain ROT2, stronger effect = lower value 0.962 | locus YBR231C, strain swc5, stronger effect = lower value 1.01 | locus YBR279W, strain paf1, stronger effect = lower value 1.01 | locus YCL011C, strain gbp2, stronger effect = lower value 1.02 | locus YCL016C, strain dcc1, stronger effect = lower value 1.01 | locus YCL029C, strain bik1, stronger effect = lower value 0.998 | locus YCL061C, strain MRC1, stronger effect = lower value 1.02 | locus YCL069W, strain vba3, stronger effect = lower value 1.01 | locus YCR088W, strain abp1, stronger effect = lower value 1.01 | locus YDL005C, strain med2, stronger effect = lower value 1.02 | locus YDL035C, strain GPR1, stronger effect = lower value 0.99 | locus YDL040C, strain nat1, stronger effect = lower value 1.01 | locus YDL074C, strain BRE1, stronger effect = lower value 1.01 | locus YDL101C, strain DUN1, stronger effect = lower value 0.99 | locus YDL185W, strain tfp1, stronger effect = lower value 0.986 | locus YDL192W, strain arf1, stronger effect = lower value 1 | locus YDR001C, strain nth1, stronger effect = lower value 1.01 | locus YDR069C, strain doa4, stronger effect = lower value 1.02 | locus YDR101C, strain arx1, stronger effect = lower value 1.04 | locus YDR137W, strain rgp1, stronger effect = lower value 1.02 | locus YDR159W, strain sac3, stronger effect = lower value 1.03 | locus YDR162C, strain NBP2, stronger effect = lower value 0.984 | locus YDR195W, strain ref2 0.994 | locus YDR297W, strain sur2, stronger effect = lower value 1.01 | locus YDR318W, strain mcm21, stronger effect = lower value 0.968 | locus YDR334W, strain swr1, stronger effect = lower value 1.01 | locus YDR335W, strain msn5, stronger effect = lower value 1 | locus YDR388W, stronger effect = lower value 0.993 | locus YDR392W, strain spt3, stronger effect = lower value 1.01 | locus YDR502C, strain sam2, stronger effect = lower value 0.991 | locus YEL003W, strain gim4, stronger effect = lower value 1.02 | locus YEL037C, strain rad23, stronger effect = lower value 1 | locus YEL061C, strain CIN8 (second series), stronger effect = lower value 1.02 | locus YEL061C, strain CIN8, stronger effect = lower value 1 | locus YER015W, strain faa2, stronger effect = lower value 1.01 | locus YER016W, strain bim1, stronger effect = lower value 1.02 | locus YER110C, stronger effect = lower value 0.993 | locus YER111C, strain swi4, stronger effect = lower value 1.02 | locus YER155C, strain BEM2 (second series), stronger effect = lower value 1.03 | locus YER155C, strain BEM2, stronger effect = lower value 0.998 | locus YER167W, strain BCK2, stronger effect = lower value 0.996 | locus YFR010W, strain ubp6, stronger effect = lower value 1.01 | locus YGL078C, strain dbp3, stronger effect = lower value 0.997 | locus YGL086W, strain mad1, stronger effect = lower value 1.06 | locus YGL167C, strain pmr1, stronger effect = lower value 1.02 | locus YGL173C, strain kem1, stronger effect = lower value 1.02 | locus YGL227W, strain vid30, stronger effect = lower value 1.01 | locus YGL240W, strain doc1, stronger effect = lower value 1.02 | locus YGL248W, strain PDE1, stronger effect = lower value 0.981 | locus YGL253W, strain hxk2, stronger effect = lower value 1.02 | locus YGR135W, strain pre9, stronger effect = lower value 0.98 | locus YGR252W, strain gcn5, stronger effect = lower value 0.953 | locus YHR013C, strain ard1, stronger effect = lower value 1.01 | locus YHR027C, strain rpn1, stronger effect = lower value 1 | locus YHR079C, strain IRE1 (second series), stronger effect = lower value 0.99 | locus YHR079C, strain IRE1, stronger effect = lower value 0.872 | locus YHR094C, strain hxt1, stronger effect = lower value 0.987 | locus YHR129C, strain ARP1, stronger effect = lower value 0.989 | locus YHR142W, strain chs7, stronger effect = lower value 1.02 | locus YHR200W, strain rpn10, stronger effect = lower value 0.987 | locus YIL066C, strain RNR3, stronger effect = lower value 0.986 | locus YIL073C, strain SPO22, stronger effect = lower value 0.994 | locus YIL125W, strain kgd1, stronger effect = lower value 0.994 | locus YIR030C, strain dcg1, stronger effect = lower value 0.991 | locus YJL092W, strain hpr5, stronger effect = lower value 1.01 | locus YJL095W, strain BCK1 (second series), stronger effect = lower value 1.01 | locus YJL095W, strain BCK1, stronger effect = lower value 0.989 and 0.886 | locus YJL115W, strain asf1, stronger effect = lower value 1.01 | locus YJL129C, strain trk1, stronger effect = lower value 1.03 | locus YJL134W, strain LCB3, stronger effect = lower value 0.996 | locus YJL154C, strain vps35, stronger effect = lower value 1.02 | locus YJL164C, strain tpk1, stronger effect = lower value 1.01 | locus YJL166W, strain qcr8, stronger effect = lower value 1.03 | locus YJL168C, strain set2, stronger effect = lower value 0.995 | locus YJL187C, strain SWE1 (second series), stronger effect = lower value 0.99 | locus YJL187C, strain SWE1, stronger effect = lower value 1.01 | locus YJR043C, strain POL32, stronger effect = lower value 0.996 | locus YJR066W, strain TOR1, stronger effect = lower value 0.853 | locus YKL009W, strain mrt4, stronger effect = lower value 0.987 | locus YKL068W, stronger effect = lower value 0.991 | locus YKL085W, strain MDH1 (second series), stronger effect = lower value 0.997 | locus YKL085W, strain MDH1, stronger effect = lower value 0.997 | locus YKL160W, strain elf1, stronger effect = lower value 1.01 | locus YKL190W, strain CNB1, stronger effect = lower value 0.993 | locus YKR001C, strain vps1, stronger effect = lower value 1.01 | locus YKR026C, strain gcn3, stronger effect = lower value 1.02 | locus YKR091W, strain srl3, stronger effect = lower value 1.01 | locus YLL001W, strain dnm1, stronger effect = lower value 1.02 | locus YLL026W, stronger effect = lower value 1.01 | locus YLL041C, strain sdh2, stronger effect = lower value 1.02 | locus YLR027C, strain aat2, stronger effect = lower value 1.02 | locus YLR039C, strain RIC1, stronger effect = lower value 1.04 | locus YLR058C, strain SHM2, stronger effect = lower value 0.985 | locus YLR102C, strain apc9, stronger effect = lower value 0.999 | locus YLR221C, strain rsa3, stronger effect = lower value 1.01 | locus YLR258W, strain gsy2, stronger effect = lower value 1.01 | locus YLR262C, strain YPT6 (second series), stronger effect = lower value 0.998 | locus YLR262C, strain YPT6, stronger effect = lower value 1.04 | locus YLR268W, strain sec22, stronger effect = lower value 1.04 | locus YLR320W, strain mms22, stronger effect = lower value 1.03 | locus YLR330W, strain CHS5, stronger effect = lower value 0.994 | locus YLR342W, strain FKS1 (second series), stronger effect = lower value 1.02 | locus YLR342W, strain FKS1, stronger effect = lower value 1.03 | locus YLR357W, strain rsc2, stronger effect = lower value 1.01 | locus YLR370C, strain arc18, stronger effect = lower value 1.02 | locus YLR371W, strain rom2, stronger effect = lower value 0.98 | locus YLR384C, strain iki3, stronger effect = lower value 1.01 | locus YLR418C, strain cdc73, stronger effect = lower value 0.966 | locus YML016C, strain PPZ1, stronger effect = lower value 0.997 | locus YML032C, strain rad52, stronger effect = lower value 0.966 | locus YML120C, strain ndi1, stronger effect = lower value 1.01 | locus YML124C, strain tub3, stronger effect = lower value 0.99 | locus YMR058W, strain fet3, stronger effect = lower value 1.02 | locus YMR078C, strain ctf18, stronger effect = lower value 0.993 | locus YMR125W, strain sto1, stronger effect = lower value 1.01 | locus YMR129W, stronger effect = lower value 1.01 | locus YMR205C, strain PFK2, stronger effect = lower value 1.05 | locus YMR223W, strain ubp8, stronger effect = lower value 0.986 | locus YMR231W, strain pep5, stronger effect = lower value 0.991 | locus YMR307W, strain GAS1, stronger effect = lower value 0.988 | locus YNL067W, strain RPL9B, stronger effect = lower value 0.995 | locus YNL071W, strain lat1, stronger effect = lower value 1.02 | [5] 0.987 | locus YNL183C, strain NPR1, stronger effect = lower value 0.855 | locus YNL209W, strain ssb2, stronger effect = lower value 1.01 | locus YNL233W, strain BNI4, stronger effect = lower value 1 | locus YNL248C, strain rpa49, stronger effect = lower value 1.01 | locus YNL250W, strain rad50, stronger effect = lower value 0.987 | locus YNL271C, strain bni1, stronger effect = lower value 0.992 | locus YNL298W, strain CLA4, stronger effect = lower value 0.989 | locus YNL307C, strain MCK1, stronger effect = lower value 1.01 | locus YNL322C, strain KRE1 (second series), stronger effect = lower value 1.02 | locus YNR049C, strain mso1, stronger effect = lower value 1.01 | locus YNR052C, strain pop2, stronger effect = lower value 0.985 | locus YOL012C, strain htz1 0.909 | locus YOL147C, strain pex11, stronger effect = lower value 0.995 | locus YOR001W, strain rrp6, stronger effect = lower value 1.02 | locus YOR061W, strain CKA2, stronger effect = lower value 0.967 | locus YOR069W, strain VPS5, stronger effect = lower value 1 | locus YOR070C, strain gyp1, stronger effect = lower value 0.999 | locus YOR080W, strain dia2, stronger effect = lower value 1.02 | locus YOR083W, strain WHI5, stronger effect = lower value 1.01 | locus YOR106W, strain vam3, stronger effect = lower value 1.01 | locus YOR136W, strain idh2, stronger effect = lower value 1 | locus YOR144C, strain elg1, stronger effect = lower value 0.988 | locus YOR184W, strain ser1, stronger effect = lower value 0.988 | locus YOR231W, strain MKK1, stronger effect = lower value 0.873 | locus YOR265W, strain rbl2, stronger effect = lower value 0.987 | locus YOR270C, strain vph1, stronger effect = lower value 1.03 | locus YOR290C, strain snf2, stronger effect = lower value 1.02 | locus YOR316C, strain cot1, stronger effect = lower value 0.994 | locus YPL051W, strain arl3, stronger effect = lower value 1.01 | locus YPL078C, strain atp4, stronger effect = lower value 1.01 | locus YPL106C, strain sse1, stronger effect = lower value 1.02 | locus YPL240C, strain hsp82, stronger effect = lower value 1 | locus YPL256C, strain CLN2, stronger effect = lower value 0.911 | locus YPR119W, strain clb2, stronger effect = lower value 0.993 | locus YPR141C, strain kar3, stronger effect = lower value 0.988 | locus YPR163C, strain tif3, stronger effect = lower value 1 | locus YPR167C, strain met16, stronger effect = lower value 0.989 | strain wtn01, stronger effect = lower value 1.03
active: locus YLR113W, strain HOG1, stronger effect = lower value 0.845

Nc1ncnc2c1ncn2[C@@H]1O[C@H](COP(=O)(O)CP(=O)(O)OP(=O)(O)O)[C@H](O)C1O (some centres not stated)
inactive: [1] 1.08 | [2] 0.999 | [3] 1 | [4] 0.983 | locus YGR078C, strain PAC10, stronger effect = lower value 1.02 | locus YJR075W, strain HOC1, stronger effect = lower value 1.02 | locus YMR263W, strain SAP30, stronger effect = lower value 1 | [6] 1 | [7] 1 | [8] 0.999 | [9] 1
